Anesthetic bind = qHTS Assay for Identification of Novel General Anesthetics | Ferritin light chain (Equus caballus), P02791 | apoferritin/1-aminoanthracene competitive binding, fluorescence | Potency, µM (top dose mostly 77.5 µM), most hits filed as inhibitors | 350,000 compounds, 0.074% hits; further: nearly all actives have a fitted effect of over 20% in size
Target sequence (P02791 2-175 limits assumed): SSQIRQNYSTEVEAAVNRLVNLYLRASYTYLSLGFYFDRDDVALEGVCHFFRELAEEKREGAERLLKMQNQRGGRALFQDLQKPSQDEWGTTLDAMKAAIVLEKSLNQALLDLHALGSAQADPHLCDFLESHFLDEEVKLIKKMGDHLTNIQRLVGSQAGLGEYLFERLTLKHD
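Apoferritin-based anesthetic binding model; compound displacement of fluorescent 1-AMA measured as endpoint fluorescence after 10 minutes at room temperature, scaled to free-ligand and complex controls.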
ATXN2 expr inh = Primary qHTS for Inhibitors of ATXN expression; AID 1745845, 2022; Potency, µM (titrated, usually from 57 µM), usual class: inhibitors; HEK-293 ATXN2-luciferase reporter, luminescence, 24 h; 360,000 compounds, 0.72% hits; further: nearly all actives have a fitted effect of over 55% in size
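ATXN2-luciferase reporter cells (luciferase flanked by upstream and downstream ATXN2 gene portions) were treated 24 h at 37 °C with compounds at up to 57 uM. SteadyGlo luminescence gave expression; GF-AFC fluorescence gave viability.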
S2 tox = Viability Counterscreen for Primary qHTS for Inhibitors of ATXN expression; S2 cells (HEK-293 line with an ATXN2-luciferase reporter) viability, CellTiter-Fluor protease fluorescence, 24 h; Potency, µM (titrated, usually from 56.7 µM), actives largely listed as cytotoxic; 400,000 compounds, 0.49% hits; further: nearly all actives have a fitted effect of over 40% in size
HepG2 tox-1 = qHTS for Inhibitors of TGF-b: Cytotox Counterscreen; HepG2 CAGA-GFP viability, ATP luminescence, 18 h; Potency, µM (series often up to 46.1 µM), actives largely listed as cytotoxic; 410,000 compounds, 0.76% hits
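HepG2 CAGA-GFP cells (1000/well, DMEM with 1% FBS) received compound, then TGF-beta at 500 pg/mL final, and were incubated 18 hours at 37 degrees C. Viability was read by CellTiter-Glo luminescence. Media-only wells were set as complete cell-killing and DMSO as no toxicity.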
TGFb SMAD3 inh = qHTS for Inhibitors of TGF-b; HepG2 CAGA-GFP TGF-b/SMAD3 reporter, GFP fluorescence, 18 h; TGF-beta stimulated, 500 pg/mL final; Potency, µM (series often up to 46.1 µM), hits mostly inhibitors; 410,000 compounds, 1.2% hits; AID 588855, 2011; further: nearly all actives have a fitted effect of over 65% in size
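Cell-based qHTS in HEPG2 carrying a CAGA-GFP Smad reporter; compounds added before 500 pg/mL final TGF-beta, 18 h incubation at 37 degrees C, GFP fluorescence quantified per cell by imaging cytometry.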
TGFb confirm = qHTS for Inhibitors of TGF-b: Confirmation of Cherry Picks; shares compounds with TGFb SMAD3 inh; HepG2 CAGA-GFP TGF-b reporter, GFP fluorescence, 18 h; cells stimulated with TGF-beta, 500 pg/mL; AID 720534, 2013; Potency, µM (titrated, usually from 46.1 µM), hits mostly inhibitors; 1,600 compounds, 63% hits; further: nearly all actives have a fitted effect of over 65% in size
HepG2 tox-2 = qHTS for Inhibitors of TGF-b: Cytotox Counterscreen for Cherry Picks | AID 720535, 2013 | shares compounds with TGFb SMAD3 inh | Potency, µM (top dose mostly 46.1 µM), usual class: inhibitors | 1,600 compounds, 27% hits | HepG2 CAGA-GFP viability, ATP luminescence, 18 h; cells stimulated with TGF-beta, 500 pg/mL; further: nearly all actives have a fitted effect of over 70% in size
TGFb CCL64 inh = qHTS for Inhibitors of TGF-b: CCL64 Cells Orthogonal Assay for Cherry Picks. shares compounds with TGFb SMAD3 inh. CCL64 CAGA-GFP reporter, TGF-b stimulated, GFP fluorescence, 18 h. Potency, µM (titrated, usually from 46.1 µM), hits mostly inhibitors. 1,600 compounds, 41% hits; further: nearly all actives have a fitted effect of over 65% in size
TGFb COP inh = qHTS for Inhibitors of TGF-b: Hit Validation in HepG2 Cells using COP promoter; shares compounds with TGFb SMAD3 inh; HepG2 COP-GFP TGF-b reporter, GFP fluorescence, 18 h; cells stimulated by added recombinant TGF-beta; Potency, µM (highest dose often 46.1 µM), usual class: inhibitors; 1,600 compounds, 3% hits; further: nearly all actives have a fitted effect of over 70% in size
Of the large screens only hits and unclear results are named; the others gave an inactive call (follow-up assays come after a bar, where shown). Rows were chosen to be rich in hits. Some 2.4% of all compounds tested hit in one or more screens of this group. The call rests on the fitted dose curve; in most records, active means well fitted curve in the direction sought with a large enough effect; inconclusive means small, poorly fitted or top-dose-only effect, or another doubt; inactive means no such curve, though single readings can be large; an effect the other way counts as inactive or inconclusive.

Oc1ccccc1-c1nc2cnccn2c1Nc1ccc2c(c1)OCCO2	TGFb SMAD3 inh inconclusive | TGFb confirm inconclusive | HepG2 tox-2 inactive | TGFb CCL64 inh inconclusive | TGFb COP inh inactive
Cc1cc(C)c2c(c1)cc(C)c1nnc(SCC(=O)Nc3ccc(S(=O)(=O)N4CCCCC4)cc3)n12	TGFb SMAD3 inh inconclusive | TGFb confirm 18µM | HepG2 tox-2 inactive | TGFb CCL64 inh inactive | TGFb COP inh inactive
C=CC(=O)Nc1cccc(Oc2ccnc(Nc3ccc(N4CCN(C)CC4)cc3)n2)c1	S2 tox inconclusive, TGFb SMAD3 inh 13µM (no result: Anesthetic bind) | TGFb confirm 15µM | HepG2 tox-2 23µM | TGFb CCL64 inh 12µM | TGFb COP inh inactive
CN(C)c1ccc(Cn2ccc3ccccc32)cc1	TGFb SMAD3 inh inconclusive (no result: Anesthetic bind, ATXN2 expr inh, S2 tox)
O=C1Cc2c([nH]c3ccc(Br)cc23)-c2ccccc2N1	S2 tox inconclusive, TGFb SMAD3 inh 2.8µM (no result: Anesthetic bind) | TGFb confirm 0.92µM | HepG2 tox-2 3.7µM | TGFb CCL64 inh 2.9µM | TGFb COP inh inactive
CC(=O)Nc1ccc(S(=O)(=O)N2CCN(Cc3nc4sc(C)c(C)c4c(=O)[nH]3)CC2)cc1	TGFb SMAD3 inh inconclusive | TGFb confirm inactive | HepG2 tox-2 inactive | TGFb CCL64 inh inactive | TGFb COP inh inactive
CN(C(=O)c1ccoc1)c1ccccc1I	none (no result: ATXN2 expr inh, S2 tox)
O=C(CN1CCN(C(=O)C2CCN(C(=O)/C=C/c3ccccc3)CC2)CC1)Nc1ccc(F)cc1	none (no result: Anesthetic bind) | TGFb confirm inactive | HepG2 tox-2 inactive | TGFb CCL64 inh inactive | TGFb COP inh inactive
Oc1c(C(c2ccccc2Cl)N2CCCC2)ccc2cccnc12 (stereo not given)	Anesthetic bind inconclusive, TGFb SMAD3 inh 0.45µM (no result: ATXN2 expr inh) | TGFb confirm inconclusive | HepG2 tox-2 inconclusive | TGFb CCL64 inh inconclusive | TGFb COP inh inactive
CN1CCN(c2ccc(NC(=O)COc3cccc4ccccc34)cc2)CC1	none
CCOc1ccc(NC(=O)CSc2ncc(-c3ccc(F)cc3)n2Cc2ccco2)cc1	TGFb SMAD3 inh 16µM | TGFb confirm 26µM | HepG2 tox-2 inconclusive | TGFb CCL64 inh inconclusive | TGFb COP inh inactive
COc1cccc(CN2CCC3(CC2)c2ccccc2[C@@H](NC(=O)c2ccccc2)[C@@H]3O)c1O	none (no result: Anesthetic bind, ATXN2 expr inh, HepG2 tox-1, TGFb SMAD3 inh)
COc1ccc(-c2coc3c(C(=O)NCC(C)C)cccc23)c(C)c1	TGFb SMAD3 inh inconclusive (no result: Anesthetic bind) | TGFb confirm 13µM | HepG2 tox-2 inconclusive | TGFb CCL64 inh inconclusive | TGFb COP inh inactive
O=C(COc1cccc(F)c1)N[C@@H](Cc1ccccc1)c1nc2ccccc2[nH]1	TGFb SMAD3 inh inconclusive (no result: ATXN2 expr inh) | TGFb confirm inconclusive | HepG2 tox-2 inactive | TGFb CCL64 inh inactive | TGFb COP inh inactive
CCC1CCCCN1S(=O)(=O)c1ccc(NC(=O)c2nc(S(C)(=O)=O)ncc2Cl)cc1 (stereo not given)	ATXN2 expr inh 16µM, S2 tox 13µM, HepG2 tox-1 4µM, TGFb SMAD3 inh 4.5µM | TGFb confirm 3.7µM | HepG2 tox-2 6.5µM | TGFb CCL64 inh 2.1µM | TGFb COP inh 9.2µM
CCc1ccc(S(=O)(=O)Nc2c(NC3CCCCC3)c3ccccc3oc2=O)cc1	Anesthetic bind inconclusive, TGFb SMAD3 inh 16µM | TGFb confirm inconclusive | HepG2 tox-2 inactive | TGFb CCL64 inh inactive | TGFb COP inh inactive
O=C(NC(c1ccccc1)c1ccc2ccccc2n1)C1CCN(CCOc2ccc(Cl)cc2Cl)CC1 (stereo not given)	ATXN2 expr inh inconclusive, TGFb SMAD3 inh 10µM (no result: Anesthetic bind) | TGFb confirm inconclusive | HepG2 tox-2 18µM | TGFb CCL64 inh inconclusive | TGFb COP inh inconclusive
OCCCNCc1cc2cc3c(cc2nc1N1CCN(c2cccc(Cl)c2)CC1)OCO3	none (no result: Anesthetic bind, ATXN2 expr inh, HepG2 tox-1, TGFb SMAD3 inh)
CC(C)[C@H]1COCCS(=O)(=O)N1Cc1ccccc1-c1cccc2c1oc1ccccc12	TGFb SMAD3 inh inconclusive (no result: Anesthetic bind) | TGFb confirm 9.2µM | HepG2 tox-2 inactive | TGFb CCL64 inh inactive | TGFb COP inh inactive
O=C(NCCCc1cnc[nH]1)NCCCN(Cc1ccc(Cl)cc1)c1ccc(Br)cn1	TGFb SMAD3 inh inconclusive (no result: Anesthetic bind, ATXN2 expr inh, S2 tox)
CC(C)C[C@H]1CNC(=S)N1CC1CCCN1C[C@H](Cc1ccccc1)N1C[C@H](Cc2ccc(O)cc2)N(CC2CCCCC2)C1=S (stereo not given in full)	TGFb SMAD3 inh 8.9µM (no result: Anesthetic bind) | TGFb confirm 6.5µM | HepG2 tox-2 inactive | TGFb CCL64 inh 21µM | TGFb COP inh inactive
CC(C)C[C@H]1CNC(=S)N1C[C@H]1CCCN1C[C@H](Cc1ccc(O)cc1)N1C[C@H](CC(C)C)N(CC2CCCCCC2)C1=S	ATXN2 expr inh inconclusive, S2 tox 10µM, TGFb SMAD3 inh 6.3µM (no result: Anesthetic bind) | TGFb confirm 4.6µM | HepG2 tox-2 inconclusive | TGFb CCL64 inh 10µM | TGFb COP inh inactive
CCCCC(C(=O)N/N=C/c1ccccn1)C(=O)N/N=C/c1ccccn1	TGFb SMAD3 inh inconclusive
N[C@H](C(=O)O)c1ccc(O)cc1	none (no result: Anesthetic bind, HepG2 tox-1, TGFb SMAD3 inh)
Cc1ccccc1NC(=O)c1nc(SCc2ccccc2F)ncc1Cl	none (no result: Anesthetic bind, ATXN2 expr inh, S2 tox)
CC(C)C[C@H]1CN=C(Nc2ccccc2)N1CCc1cccc(F)c1	TGFb SMAD3 inh 7.1µM (no result: Anesthetic bind) | TGFb confirm 5.8µM | HepG2 tox-2 inconclusive | TGFb CCL64 inh 13µM | TGFb COP inh inactive
CCCCC(CC)C/C=C1\CC(C(=O)OCC)Oc2ccccc21 (stereo not drawn) (tested in a mixture with another compound)	none (no result: ATXN2 expr inh, S2 tox, HepG2 tox-1, TGFb SMAD3 inh)

High-throughput results from PubChem BioAssay.
